# The full ranking holds about 33,000 sequences; the median of “E-score (-0.5 to 0.5)” is about -0.0014, and the highest 2% start at about 0.25. This excerpt belongs to a sample that is enriched for the highest values.
# Molecular target: T1, Cad1 (UniProt P24813)
# T1 sequence: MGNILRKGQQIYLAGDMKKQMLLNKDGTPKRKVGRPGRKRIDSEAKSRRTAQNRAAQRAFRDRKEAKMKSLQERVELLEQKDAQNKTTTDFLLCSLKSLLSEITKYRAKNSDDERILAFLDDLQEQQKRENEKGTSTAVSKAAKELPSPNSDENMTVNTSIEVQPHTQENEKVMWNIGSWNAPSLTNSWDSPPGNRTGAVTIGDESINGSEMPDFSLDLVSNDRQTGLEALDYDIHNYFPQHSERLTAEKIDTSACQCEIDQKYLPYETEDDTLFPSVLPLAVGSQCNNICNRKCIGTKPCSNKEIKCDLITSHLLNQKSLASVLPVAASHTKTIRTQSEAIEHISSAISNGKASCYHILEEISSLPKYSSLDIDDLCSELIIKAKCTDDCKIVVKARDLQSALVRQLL
# Test: PBM E-score (8-mer binding enrichment) (E-score (-0.5 to 0.5)); higher = stronger / more preferred TF binding
# Settings: protein concentration: 100 nM; construct: GST-full length
# Procedure, shortened: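 Yeast transcription factors carrying a GST tag, as full-length proteins or DNA-binding domains, were produced by PURExpress in vitro transcription/translation. About 100-200 nM protein was applied to universal all-10-mer Agilent arrays, double-stranded by primer extension on fresh or once-stripped slides. Bound protein was detected with fluorescent anti-GST, and scans were normalised with masliner. The Universal PBM Analysis Suite gave each ungapped eight-base word, pooled with its reverse complement, an E-score, a modified Wilcoxon-Mann-Whitney statistic.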
row,Sequence,PBM E-score
1,AAATAAAG,-0.0232
2,ATGCCAAT,-0.0122
3,GGGCAGTA,-0.0606
4,CTAGCTTC,0.0393
5,CGTTAGTC,0.042
6,AGTCGCGG,-0.179
7,AATTAGAG,0.0346
8,CCTAATCG,0.168
9,CAATTCGA,-0.0688
10,GAATCAAC,0.264
11,CAAACACG,0.126
12,CTTATCAC,0.0836
13,AGCGCTGG,0.191
14,TCAGAGAA,-0.0244
15,CAATCGAA,0.0916
16,GTTAACTA,0.274
17,AATATCCA,0.0727
18,AGTATCGG,0.0469
19,AATCTGCG,0.00478
20,CTATTTAA,-0.0377
21,GATTAACA,0.163
22,CTGAGTAC,-0.06

row,Sequence,PBM E-score
1,ACTCTCGG,-0.0764
2,GCTTAGTA,0.344
3,CAGACAAC,0.0003
4,ATCCGTAC,0.177
5,ACATGTAT,0.204
6,CCTACCGC,-0.0896
7,CCGATGGC,-0.118
8,CGAGTGTA,-0.0885
9,ATGCCTTA,-0.158
10,GATATTCA,0.0631
11,AGTATTAA,0.0712
12,ATGTTTTA,0.0134
13,GCACGTGC,0.32
14,GATTAGGA,-0.0959
15,AAGGGGCT,0.0431
16,ATATAAGA,0.22
17,CGTCAAAC,-0.0838
18,ACCCGCGA,0.0834
19,AATAAGAT,0.039
20,TACGCTGA,0.275
21,GCATCGAC,-0.0789
22,AACGCTCA,-0.0578

row,Sequence,PBM E-score
1,AATATTTG,0.255
2,CTAGCTAC,-0.0695
3,ATGTAAGC,0.305
4,CTATTAGA,-0.057
5,GACATTCC,-0.0262
6,AAATGATA,0.214
7,CCGATTGA,0.144
8,AGAGAATA,0.0902
9,CAACCGCA,0.066
10,CACTAAAA,0.19
11,ATCAATTC,-0.026
12,TAACTGAA,-0.0483
13,AAATTAAT,0.288
14,TCATTAAA,0.265
15,GACAAATA,0.293
16,GCGTTAAC,0.257
17,ACATAAGC,0.107
18,ACTAATCC,0.242
19,CTAACTAA,0.206
20,GTTTATCA,0.173
21,AATACTAT,-0.0768
22,CGAGCTTA,0.214

row,Sequence,PBM E-score
1,CGATCCCG,-0.265
2,AGCGCTAC,-0.068
3,CGAGGCAG,0.0833
4,AGACCTAT,0.111
5,CCCTAACC,-0.157
6,ACCACGGA,-0.141
7,AATTAGGA,0.0377
8,ATATCAAT,0.253
9,CCTGCTAA,-0.128
10,CGAATACC,-0.104
11,AACATAAG,0.261
12,CTCAGGCA,0.034
13,CTACATAA,-0.0789
14,CCTGCTAG,-0.182
15,AAAATAAT,0.314
16,AGAATGAT,0.0516
17,GTTATTCA,0.251
18,TCCTCCCA,-0.144
19,GTATTCAA,0.14
20,AATCCGAT,0.25
21,ACGCGCGC,0.216
